This is an account of results in PubChem BioAssay.

In general, viability refers to a read-out of living cells in per cent, often relative to untreated cells.

Values joined by “and” are separate entries in the source; they are usually repeats but may differ in a detail not shown here. Identical values can stand only once. Active and inactive are the calls of the source. Unless noted, no stated cut-off is given here; in the data, active means parasite load remaining mostly below about 12% (no sharp cut-off); inactive means mostly above about 10%.

The nature of test [1]: P. berghei load reduction in hepatocytes – cell-based, HepG2, luciferase luminescence, HepG2 viability, primary screen (AID 624349).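 Further: 100% = mean of DMSO negative control wells on the same plate.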 Conditions: P. berghei liver stage in HepG2, luciferase luminescence, concentration not given here; parasite load remaining: stronger effect = lower value; viability: measured here: HepG2 viability without parasites.
A short description of test [2]: EMT-state selective cytotoxicity in co-culture – imaging, PC-3E GFP, TEM4-18 mCherry, primary screen (AID 1345086;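 active means compounds killing one labelled cell type while sparing the other, by normalised counts and ratio limits, not self-fluorescent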;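 on all read-outs here: cells exposed to compound for 72 h before imaging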;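 on red/green cell ratio (normalised): normalised mesenchymal count divided by normalised epithelial count so high means epithelial killing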). Conditions: PC-3E GFP / TEM4-18 mCherry co-culture, imaging cell counts, at 1 µM; for red/green cell ratio (normalised): actives lie on both sides, counts scaled to control wells, 1 = unselective.
The nature of test [3]: viability loss with induced miR-34 in A549 – imaging, A549 dox-inducible miR-34, nuclei and caspase counts, primary screen (AID 1347080;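 active means compounds whose cell count with miR-34 switched on is under 0.7 times the count with it off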). Conditions: A549 miR-34 inducible, Hoechst nuclei count, 48 h.
A short description of test [4]: compounds altering viability of human ES cells (AID 493140; call rule not given here;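 further: cells exposed to compounds for four days before counting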). Conditions: human embryonic stem cell survival screen; stronger effect = higher value.
Where [5] appears, read: measured here: epithelial PC-3E GFP cell survival.
[6] abbreviates: measured here: mesenchymal TEM4-18 mCherry cell survival.
The mark [7] stands for this setting: stronger effect = lower value, cell number ratio, induced over uninduced.
The mark [8] stands for this setting: measured here: relative caspase fold change +Dox/-Dox.
[9] abbreviates: measured here: total cells with miR-34 induction, stronger effect = lower value.
Setting [10] is: measured here: total cells without miR-34 induction.

With `CC(=O)OCC(=O)[C@@]12OC(C)(C)O[C@@H]1CC1C3C[C@H](F)C4=CC(=O)C=C[C@]4(C)[C@@]3(F)[C@@H](O)C[C@@]12C` (some centres not stated), the parasite load remaining in test [1] was 117% (inactive) and 83.7% (inactive). The viability in test [1] was 77.1% and 96.2%. Besides, the red/green cell ratio (normalised) in test [2] was 1.1 (inactive). The figures for the normalised cell number in test [2] (setting [5]) and in test [2] (setting [6]) were 1.15 and 1.26, respectively. The fold change was 0.893 (inactive) in test [3] (setting [7]) and 0.979 in test [3] (setting [8]). Besides, the values for the cell count in test [3] (setting [9]) and in test [3] (setting [10]) were 6960 and 7790, respectively.
Consider `CCOC(=O)C(C)(N)Cc1ccc(O)c(O)c1` (configuration not stated), for which the parasite load remaining in test [1] is 15% (inactive). For the same compound, in test [1], the viability stood at 103%. Moreover, the red/green cell ratio (normalised) in test [2] is 1.25 (inactive). Further, the normalised cell number came to 0.9 in test [2] (setting [5]) and 1.12 in test [2] (setting [6]). The fold change was 0.926 (inactive) in test [3] (setting [7]) and 3.34 in test [3] (setting [8]). Besides, the cell count was found to be 12200 in test [3] (setting [9]) and 13200 in test [3] (setting [10]).
As for `CC1=C(C(=O)O)N2C(=O)[C@@H](NC(=O)C(N)c3ccc(O)cc3)[C@H]2SC1` (some centres not stated), the parasite load remaining in test [1] is 82.3% (inactive) and 62.8% (inactive). Further, the viability in test [1] is 75.2% and 100%. Further, the red/green cell ratio (normalised) in test [2] was 1.2 (inactive). Also, the normalised cell number in test [2] (setting [5]) amounted to 1.16; in test [2] (setting [6]) it was 1.4. In addition, the fold change was 0.948 (inactive) in test [3] (setting [7]) and 3.02 in test [3] (setting [8]). Besides, the cell count in test [3] (setting [9]) stood at 12000; in test [3] (setting [10]), 12700.
In the case of `C/C=C\C1=C(C(=O)O)N2C(=O)C(NC(=O)C(N)c3ccc(O)cc3)C2SC1` (configuration not stated), the parasite load remaining in test [1] is 117% (inactive) and 53.4% (inactive). Further, the viability in test [1] is 69.3% and 102%. In addition, the red/green cell ratio (normalised) in test [2] was 1.07 (inactive). The figures for the normalised cell number in test [2] (setting [5]) and in test [2] (setting [6]) were 0.97 and 1.04, respectively. Also, the results for the fold change in test [3] (setting [7]) and in test [3] (setting [8]) were 0.891 (inactive) and 4.02, respectively. The cell count in test [3] (setting [9]) was 11600; in test [3] (setting [10]), 13100.
As to `CC(C)C1CCC(C(=O)N[C@@H](Cc2ccccc2)C(=O)O)CC1` (some centres not stated), the parasite load remaining in test [1] was 74.2% (inactive) and 53.3% (inactive). For the same compound, in test [1], the viability was 105% and 113%. Further, the red/green cell ratio (normalised) in test [2] is 0.92 (inactive). In addition, the figures for the normalised cell number in test [2] (setting [5]) and in test [2] (setting [6]) were 1.14 and 1.05, respectively. The fold change in test [3] (setting [7]) is 0.867 (inactive); in test [3] (setting [8]) it was 4.55. Besides, the figures for the cell count in test [3] (setting [9]) and in test [3] (setting [10]) were 11100 and 12800, respectively.
For the compound `CC(C)(C)NCC(O)COc1cccc2c1CCCC2=O` (configuration not stated), the parasite load remaining in test [1] is 76.4% (inactive). The viability in test [1] worked out at 103%. Besides, in test [2], the red/green cell ratio (normalised) is 1.02 (inactive). Further, the normalised cell number in test [2] (setting [5]) was 1.01; in test [2] (setting [6]) it was 1.03. Further, the fold change in test [3] (setting [7]) was 0.83 (inactive); in test [3] (setting [8]) it was 2.71. In addition, the cell count in test [3] (setting [9]) amounted to 11300; in test [3] (setting [10]), 13600.
Take `CCC(C)C(=O)O[C@H]1C[C@H](O)C=C2C=C[C@H](C)[C@H](CC[C@@H](O)C[C@@H](O)CC(=O)O)C21` (some centres not stated): the parasite load remaining in test [1] is 152% (inactive) and 58.6% (inactive). Further, the viability in test [1] is 84.1% and 191%. Further, the red/green cell ratio (normalised) in test [2] was 0.96 (inactive). For the same compound, the figures for the normalised cell number in test [2] (setting [5]) and in test [2] (setting [6]) were 1.19 and 1.14, respectively. The fold change is 0.861 (inactive) in test [3] (setting [7]) and 5.53 in test [3] (setting [8]). For the same compound, the cell count in test [3] (setting [9]) was 11700; in test [3] (setting [10]), 13500.
In the case of `CC(=O)Nc1cc2ccccc2oc1=O`, the survival in test [4] is 3.5 (inactive). For the same compound, the parasite load remaining in test [1] is 90.5% (inactive). For the same compound, in test [1], the viability amounted to 77.8%. In addition, the red/green cell ratio (normalised) in test [2] is 0.74 (inactive). For the same compound, the normalised cell number is 1.29 in test [2] (setting [5]) and 0.95 in test [2] (setting [6]). In addition, the values for the fold change in test [3] (setting [7]) and in test [3] (setting [8]) were 0.955 (inactive) and 0.792, respectively. Also, the cell count in test [3] (setting [9]) came to 8640; in test [3] (setting [10]), 9040.
`NC[C@H]1O[C@H](OC2[C@@H](N)C[C@@H](N)[C@H](O[C@H]3O[C@H](CO)[C@@H](O)[C@H](N)[C@H]3O)[C@H]2O)[C@H](O)[C@@H](O)[C@@H]1O` (some centres not stated): the parasite load remaining in test [1] is 92.2% (inactive) and 70.3% (inactive). Further, in test [1], the viability was 72.7% and 101%. Also, the red/green cell ratio (normalised) in test [2] is 1.25 (inactive). For the same compound, the figures for the normalised cell number in test [2] (setting [5]) and in test [2] (setting [6]) were 0.64 and 0.8, respectively. In addition, the results for the fold change in test [3] (setting [7]) and in test [3] (setting [8]) were 0.877 (inactive) and 2, respectively. Also, the cell count in test [3] (setting [9]) worked out at 11500; in test [3] (setting [10]) it was 13200.
Consider `C=C1CC[C@H](O)C/C1=C/C=C1\CCCC2(C)C1CCC2C(C)CCCC(C)C` (some centres not stated), for which the parasite load remaining in test [1] was 36.2% (inactive). In addition, in test [1], the viability was found to be 104%. Besides, the red/green cell ratio (normalised) in test [2] is 1.03 (inactive). The normalised cell number in test [2] (setting [5]) is 1.11; in test [2] (setting [6]) it was 1.14. Moreover, the fold change in test [3] (setting [7]) was 0.909 (inactive); in test [3] (setting [8]), 2.89. For the same compound, the cell count in test [3] (setting [9]) came out at 11700; in test [3] (setting [10]), 12900.
`CCC(=O)OCC(=O)[C@@]1(OC(=O)CC)[C@@H](C)CC2C3CCC4=CC(=O)C=C[C@]4(C)C3(F)[C@@H](O)C[C@@]21C` (some centres not stated): in test [1], the parasite load remaining was 25.9% (inactive). Also, the viability in test [1] was found to be 83.8%. Also, the red/green cell ratio (normalised) in test [2] was 1.32 (inactive). The normalised cell number in test [2] (setting [5]) came to 1.03; in test [2] (setting [6]), 1.37. Besides, the fold change in test [3] (setting [7]) was 0.918 (inactive); in test [3] (setting [8]) it was 2.62. Further, the cell count in test [3] (setting [9]) came out at 7780; in test [3] (setting [10]), 8480.
Regarding `C=C(NC(=O)C(=C)NC(=O)c1csc(C2=NC3c4csc(n4)C4NC(=O)c5csc(n5)C(C(C)(O)C(C)O)NC(=O)C5CSC(=N5)C(=CC)NC(=O)C(C(C)O)NC(=O)c5csc(n5)C3(CC2)NC(=O)C(C)NC(=O)C(=C)NC(=O)C(C)NC(=O)C(C(C)CC)NC2C=Cc3c(C(C)O)cc(nc3C2O)C(=O)OC4C)n1)C(N)=O` (configuration not stated), the parasite load remaining in test [1] was 64.9% (inactive) and 23.2% (inactive). For the same compound, in test [1], the viability was 75.8% and 108%. The red/green cell ratio (normalised) in test [2] is 0.94 (inactive). The results for the normalised cell number in test [2] (setting [5]) and in test [2] (setting [6]) were 0.8 and 0.75, respectively. In addition, the values for the fold change in test [3] (setting [7]) and in test [3] (setting [8]) were 0.829 (inactive) and 1.94, respectively. Moreover, the cell count in test [3] (setting [9]) was found to be 9190; in test [3] (setting [10]), 11100.
In the case of `CC1=C(C(=O)O)N2C(=O)[C@@H](NC(=O)[C@H](N)C3=CCC=CC3)C2SC1` (some centres not stated), in test [1], the parasite load remaining is 74.8% (inactive) and 68.7% (inactive). In addition, in test [1], the viability is 77.3% and 102%. Further, in test [2], the red/green cell ratio (normalised) was 1 (inactive). Besides, the normalised cell number in test [2] (setting [5]) is 1.13; in test [2] (setting [6]), 1.14. Also, the fold change in test [3] (setting [7]) was 0.89 (inactive); in test [3] (setting [8]), 4.9. The figures for the cell count in test [3] (setting [9]) and in test [3] (setting [10]) were 11000 and 12400, respectively.
As to `Cc1nc(N)cc(C[n+]2csc(CCO)c2C)n1`, the parasite load remaining in test [1] was 58.2% (inactive). The viability in test [1] is 97.3%. The red/green cell ratio (normalised) in test [2] is 0.91 (inactive). The normalised cell number was found to be 0.96 in test [2] (setting [5]) and 0.87 in test [2] (setting [6]). Moreover, the fold change was 0.946 (inactive) in test [3] (setting [7]) and 4.78 in test [3] (setting [8]). For the same compound, the cell count came to 12800 in test [3] (setting [9]) and 13500 in test [3] (setting [10]).
